Records with an inconclusive call do not appear. Activity calls are given as the source filed them. The calls were made as follows: active = hit-call score of the fitted dose curve at least 0.9, where 1 is the maximum; inconclusive = response in the unintended direction; inactive = score below 0.9.

Nuclear receptor subfamily 1 group I member 2 (Homo sapiens), sequence (O75469 whole entry, looked up): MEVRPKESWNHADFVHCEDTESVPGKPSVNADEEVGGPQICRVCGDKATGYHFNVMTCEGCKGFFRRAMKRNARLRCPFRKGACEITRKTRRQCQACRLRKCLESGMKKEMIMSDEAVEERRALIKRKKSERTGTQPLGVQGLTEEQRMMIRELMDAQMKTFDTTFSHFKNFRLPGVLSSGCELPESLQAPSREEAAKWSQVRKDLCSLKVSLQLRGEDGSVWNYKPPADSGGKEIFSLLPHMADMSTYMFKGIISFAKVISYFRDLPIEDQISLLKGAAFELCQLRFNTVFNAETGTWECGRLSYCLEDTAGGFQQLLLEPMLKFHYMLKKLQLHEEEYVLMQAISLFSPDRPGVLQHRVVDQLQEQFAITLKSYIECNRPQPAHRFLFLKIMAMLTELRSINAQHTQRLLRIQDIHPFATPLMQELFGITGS

The assay deals with Nuclear receptor subfamily 1 group I member 2 (Homo sapiens) (UniProt O75469). Nature of the assay: ATG_PXR_TRANS: Attagene TRANS-FACTORIAL HepG2 Assay for human Pregnane X Receptor (PXR) (AID 2283008). On the procedure:
ATG_TRANS is a cell-based, multiplexed-readout assay that uses HepG2, a human liver cell line, with measurements taken at 24 hours after chemical dosing in a 24-well plate.ATG_PXR_TRANS is one of 30 assay component(s) measured or calculated from the ATG_TRANS assay. It is designed to make measurements of mRNA induction, a form of inducible reporter, as detected with fluorescence intensity signals by Reverse transcription polymerase chain reaction (RT-PCR) and Capillary electrophoresis technology.Data from the assay component ATG_PXR_TRANS was analyzed into 1 assay endpoint. This assay endpoint, ATG_PXR_TRANS, was analyzed in the positive analysis fitting direction relative to DMSO as the negative control and baseline of activity. Using a type of inducible reporter, measures of mRNA for gain-of-signal activity can be used to understand the reporter gene at the transcription factor-level as they relate to the gene NR1I2. Furthermore, this assay endpoint can be referred to as a primary readout, because this assay has produced multiple assay endpoints where this one serves a reporter gene function. To generalize the intended target to other relatable targets, this assay endpoint is annotated to the nuclear receptor intended target family, where the subfamily is non-steroidal.
Human liver HepG2 cells are transiently transfected with multiple reporter transcription units (MRTUs) in 6-well plates using FuGene 6 reagent (Roche; 3 ml FuGene/1 mg DNA). The MRTU constructs are regulated by a cis-regulating element (promoter). […] A major difference between the CIS and TRANS system is that in CIS activities of endogenous TFs are measured, whereas the TRANS assay evaluates changes in activities of exogenous, chimeric NR-Gal4 proteins. […] At the end of 24 hour incubation, total RNA was isolated using TriZol reagent (Invitrogen). The isolated RNA is then reverse-transcribed using oligo(dT) primer and Mo-MLV reverse transcriptase (Invitrogen) with DNAse I (Ambion) treatment for 30 min. The one-tenth of the produced cDNA was amplified by PCR using Taq DNA polymerase (Invitrogen) and two reporter sequence-specific primers. The PCR products were fluorescently labeled by primer extension with 6-arboxyfluorescein (6-FAM) 5'-labeled reporter sequence-specific primer (2 min at 95 C, 20 s at 68 C and 10 min at 72 C) and these products were digested with 5U of HpaI (New England Biolabs) for 2h at 37 C. The fragments were purified using Qiaquick PCR columns (Qiagen), analyzed on an ABI 3130xL genetic analyzer (Applied Biosystems) with peak positions identified by using a set of X-rhodamine (ROX)-labeled MapMarker1000 molecular weight standards (BioVentures). The raw capillary electrophoresis data was processed using Attagraph software (Attagene).
As for `CCCCOC(=O)CCCCCCCC(=O)OCCCC`, the call was inactive.

In the case of `O=CN1CCOCC1`, the call was inactive.

In general, AC50 refers to the concentration giving half of the maximal activity seen. Regarding `Cc1cc(CCC(=O)OCCOCCOCCOC(=O)CCc2cc(C)c(O)c(C(C)(C)C)c2)cc(C(C)(C)C)c1O`, the AC50 was 23.3 µM (active).

`CCCCCCC(CO)CCCC` (stereo not given): the molecule was called inactive.

Take `CCOC(=O)[C@@H](C)Oc1ccc(Oc2nc3ccc(Cl)cc3o2)cc1`: the molecule was classed as inactive.

As for `CC(=O)C1(C)CC2=C(CCCC2(C)C)CC1C` (stereo not given), the AC50 is 9.83 µM (active).

As for `CC(C)CC(C)CC(O)CC(C)C` (stereo not given), the call was inactive.

Turning to `CCCCCCCCSCCO`, the call was inactive.

`CCCCC(CC)COC(=O)c1ccc(O)cc1` (stereo not given): the AC50 is 20.7 µM (active).

`CCCCC(CC)COC(C)=O` (stereo not given): the molecule was classed as inactive.

As to `C1CCOC1`, the molecule was classed as inactive.

Consider `CC(C)=CCCC(C)CCOC=O` (stereo not given), for which the molecule was classed as inactive.

Regarding `Nc1ccc2cc(S(=O)(=O)O)cc(O)c2c1N=Nc1ccccc1C(F)(F)F`, the outcome was inactive.

Consider `c1ccc(CCc2ccccc2)cc1`, for which the AC50 is 31.6 µM (active).

For `CCCCCCCCCC(C)C=O` (stereo not given), the call was inactive.

Consider `c1ccc(CN(Cc2ccccc2)Cc2ccccc2)cc1`, for which the outcome was inactive.

On to `OCc1ccc(Cl)cc1Cl`, for which the outcome was inactive.

`CCCOCCO`: the result was inactive.

Take `CC(=O)c1c(C)c([N+](=O)[O-])c(C(C)(C)C)c([N+](=O)[O-])c1C`: the AC50 is 1.84 µM (active).

`CCCOC(=O)c1c(Cl)c(Cl)c(Cl)c(Cl)c1C(=O)OCCC`: the AC50 was 4.24 µM (active).

Turning to `Cc1ncc[nH]1`, the molecule was classed as inactive.

On to `CCCCC1CCC(O)CC1` (stereo not given), for which the outcome was inactive.

Regarding `C=CCCC(=O)/C=C/C1C(C)=CCCC1(C)C` (stereo not given), the AC50 is 2.37 µM (active).

Regarding `CC(C)c1ccccc1O`, the molecule was called inactive.

For `C=C(C#N)C(=O)OCC`, the molecule was called inactive.

With `CN(C)c1cccc(O)c1`, the AC50 was 5.57 µM (active).

Regarding `CCOc1ccc(NC(=O)CC(C)O)cc1` (stereo not given), the outcome was inactive.

Take `NCc1ccco1`: the result was inactive.

As to `ClC(c1ccccc1)(c1ccccc1)c1ccccc1`, the AC50 was 2.2 µM (active).

Consider `CC(=O)O[C@@H]1C[C@@H]2CC[C@@]1(C)C2(C)C`, for which the call was inactive.

Regarding `C=CC(C)(O)CCC=C(C)C` (stereo not given), the molecule was called inactive.

As to `C=C1CC[C@H](O)C/C1=C/C=C1\CCC[C@]2(C)[C@@H]([C@H](C)/C=C/[C@H](C)C(C)C)CC[C@@H]12`, the AC50 was 3.81 µM (active).

`CC(C)(C)C1=CC(=O)C(C(C)(C)C)=CC1=O`: the AC50 is 5.78 µM (active).

`CS(=O)(=O)c1ccc(C2=C(c3ccccc3)C(=O)OC2)cc1`: the molecule was classed as inactive.

As to `Nc1ccc(NCCO)c([N+](=O)[O-])c1`, the result was inactive.

For the molecule `C#CC(C)(O)CC(C)C` (stereo not given), the call was inactive.

`CCCC(=O)c1ccccc1`: the call was inactive.

As to `CC(=O)OCCCc1ccccc1`, the molecule was classed as inactive.

As to `CCCCCCCCCCCCCC(=O)OCC(O)CO` (stereo not given), the molecule was called inactive.

For the molecule `CCO/C=C1\N=C(c2ccccc2)OC1=O`, the outcome was inactive.

(Values after PubChem BioAssay (EPA / NIEHS).)
